# Paper PMC4336329 (PLoS ONE, 2015)
# The whole screen tested about 310,000 compounds, of which about 14,000 (4.5%) showed an effect of 50% or more. Effects have a minus sign here. What follows is part of a selection rich in strong results, with near analogues and random picks from the rest.
# Molecular target: human ether-à-go-go-related gene (hERG) potassium channel (human, UniProt Q12809)
# Experiment: primary screen, population patch clamp on CHO cells stably expressing hERG; higher = less effect of the substance
# 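Further: peak tail current of the secondary pulse compared with the same well before compound.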
# human ether-à-go-go-related gene (hERG) potassium channel, sequence (Q12809 whole entry, looked up): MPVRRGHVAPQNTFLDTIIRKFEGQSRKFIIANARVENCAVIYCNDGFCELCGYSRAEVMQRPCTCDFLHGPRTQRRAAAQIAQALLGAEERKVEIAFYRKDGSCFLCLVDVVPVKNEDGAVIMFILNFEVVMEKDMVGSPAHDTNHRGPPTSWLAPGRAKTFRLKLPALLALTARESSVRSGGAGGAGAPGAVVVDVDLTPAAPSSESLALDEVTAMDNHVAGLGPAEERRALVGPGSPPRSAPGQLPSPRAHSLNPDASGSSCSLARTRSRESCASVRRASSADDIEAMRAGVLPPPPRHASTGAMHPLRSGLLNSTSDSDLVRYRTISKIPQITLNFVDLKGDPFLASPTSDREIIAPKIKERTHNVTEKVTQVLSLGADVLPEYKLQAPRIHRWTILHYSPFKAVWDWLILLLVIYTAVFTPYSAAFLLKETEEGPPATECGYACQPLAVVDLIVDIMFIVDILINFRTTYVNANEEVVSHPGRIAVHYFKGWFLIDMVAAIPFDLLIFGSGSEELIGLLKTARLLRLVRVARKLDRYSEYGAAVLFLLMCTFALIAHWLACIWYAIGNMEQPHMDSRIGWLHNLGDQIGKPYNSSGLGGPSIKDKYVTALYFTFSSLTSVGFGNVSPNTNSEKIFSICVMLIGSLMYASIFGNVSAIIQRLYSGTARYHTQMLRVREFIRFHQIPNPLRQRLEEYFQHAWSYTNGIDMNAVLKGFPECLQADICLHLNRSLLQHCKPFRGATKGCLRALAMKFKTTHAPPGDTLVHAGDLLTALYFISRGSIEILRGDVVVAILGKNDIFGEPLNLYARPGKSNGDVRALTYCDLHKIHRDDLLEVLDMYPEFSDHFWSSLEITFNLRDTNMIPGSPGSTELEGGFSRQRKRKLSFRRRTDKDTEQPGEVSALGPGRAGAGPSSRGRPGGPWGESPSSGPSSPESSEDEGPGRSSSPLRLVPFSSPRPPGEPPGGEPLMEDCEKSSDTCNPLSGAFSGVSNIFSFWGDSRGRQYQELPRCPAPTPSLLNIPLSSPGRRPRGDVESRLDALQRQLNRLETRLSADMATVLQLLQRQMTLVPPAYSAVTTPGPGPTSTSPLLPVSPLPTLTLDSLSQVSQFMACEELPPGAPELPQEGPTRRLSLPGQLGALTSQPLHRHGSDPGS
row,Compound,"hERG current change (%, negative = inhibition) at 10uM [%]"
1,CC(Oc1ccccc1)C(=O)NC1CCN(Cc2ccccc2)CC1 (stereo not shown),-26.8
2,O=C(CCc1nc2ccccc2s1)N1CCN(S(=O)(=O)c2cccs2)CC1,-66.7
3,COc1ccc(CN2CCC(n3nccc3NC(=O)C3CCCC3)CC2)cc1,-68.9
4,CCN1CC(CN(C)Cc2nc(-c3ccco3)oc2C)CC1=O (stereo not shown),10.4
5,COc1ccc(/C=N/n2cnc3c([nH]c4ccc(F)cc43)c2=O)cc1CN1CCCC1,-68
6,O=C(NCc1ccc(F)cc1)C1CCN(C(=O)Nc2ccc(F)cc2)CC1,-49.2
7,COc1ccc(C(=O)C2CCCN(Cc3cc(Cl)ccc3O)C2)c(OC)c1 (stereo not shown),-26.8
8,COc1ccc(C2=NN(C(=O)c3ccco3)C(c3cc4ccccc4nc3Cl)C2)cc1 (stereo not shown),8.45
9,Cc1cc(COC(=O)C2N3C(=O)[C@@H](NC(=O)COc4ccccc4)[C@H]3SC2(C)C)on1 (stereo partly shown),-56.2
10,COc1ccc(CCn2c(O)c(C=Nc3ccccc3F)c(=O)[nH]c2=O)cc1OC,20.3
11,c1ccc2nc3c(nc2c1)[nH]c1ccccc13,-15
12,Cc1ccccc1C(=O)NNC(=O)C1CC(=O)N(Cc2ccccc2)C1 (stereo not shown),2.19
13,Cc1ccc(S(=O)(=O)N2CCCC2C(=O)Nc2cc(C)on2)cc1 (stereo not shown),-1.05
14,COc1ccc(C2C=C(c3ccccc3)Nc3ncnn32)cc1 (stereo not shown),-57.4
15,CCC(C)c1ccc(OCc2ccc(C(=O)OC)o2)cc1 (stereo not shown),-12.8
16,CCCc1cc(=O)oc2cc(OCc3cc(OC)c(OC)c(OC)c3)c(Cl)cc12,17.4
17,CCc1ccc(Nc2n[n+](-c3ccccc3)c(-c3c(Cl)cccc3Cl)s2)cc1.[Cl-],-27.5
18,CCC(=O)N=c1sc2c(OC)ccc(OC)c2n1C,11
19,O=C(CN1C(=O)NC2(CCCCCC2)C1=O)N1CCN(S(=O)(=O)c2ccc(Cl)cc2)CC1,-23.9
20,O=C1CCCc2nn(-c3ccccc3)nc21,11.3
21,N#Cc1nc(COc2ccc(Br)cc2)oc1NCCCn1ccnc1,-63.2
22,Cc1cc(=O)oc2c3c(cc(OCC(=O)NCC(=O)O)c12)OC(C)(C)CC3,19
23,COc1cccc(CN(C)CC(O)COc2cc(Cl)ccc2Cl)c1.O=C(O)C(=O)O (stereo not shown),-42

row,Compound,"hERG current change (%, negative = inhibition) at 10uM [%]"
1,O=C(COc1ccccc1Cl)NNC(=O)c1ccc(-n2cncn2)c([N+](=O)[O-])c1,10.9
2,CCOc1ccccc1NC1=CC(=O)CC(c2ccccc2)C1 (stereo not shown),-16.9
3,COc1ccc(NC(=O)COC(=O)Cc2c(F)cccc2Cl)cc1,-0.319
4,O=C(O)CC1Sc2ccccc2NC1=O (stereo not shown),-13.4
5,O=C(NC1CCCCC1)C(c1cccs1)N(CCCN1CCOCC1)C(=O)c1ccc(-c2ccccc2)[nH]1 (stereo not shown),-66.5
6,Cl.O=C(OCC1CCCN2CCCCC12)c1ccc2c(c1)OCO2 (stereo not shown),-22.8
7,CCOC(=O)N1CCN(S(=O)(=O)c2ccc(C(=O)N(CCCN(C)C)c3nc4cc(OC)ccc4s3)cc2)CC1.Cl,-56.2
8,Cc1cc(C)cc(OCC(=O)O/N=C(\N)c2ccccc2Cl)c1,-13.6
9,Cc1ccc(NC(=O)CSc2nnc(-c3cccnc3)o2)c(C)c1,3.3
10,CCOC(=O)C1=C[C@]2(CC)CCCN3CCc4c(n1c1ccccc41)[C@@H]32,-91.8
11,O=C(CN1CCCN(S(=O)(=O)c2ccc(F)cc2)CC1)Nc1cccc(F)c1,-50.3
12,CCc1c(C)nc2cc(-c3cc(OC)cc(OC)c3)nn2c1N1CCCC1,-2.11
13,Cc1ccc2sc(N3CCN(C(=O)C4=COCCO4)CC3)nc2c1C,-15.6
14,O=C(CSc1nc(-c2ccc(Cl)cc2)[nH]c(=O)n1)Nc1cccc(Cl)c1,22.3
15,O=C(NCC1CCCCC1)c1cccc(Br)c1,-3.31
16,CC1(C)NC(=O)N(CC(=O)N2CCCC(C(F)(F)F)C2)C1=O (stereo not shown),10.4
17,COc1ccc(OC(=O)c2cccc([N+](=O)[O-])c2)c(C(=O)/C=C/c2cccs2)c1,3.99
18,Cc1nc2c3cc(Cl)ccc3n(CCN3CCCCC3)c2s1.Cl,-70
19,O=C(NC1CCCCC1)N1CCCC(c2nc(-c3cccs3)no2)C1 (stereo not shown),-10.5
20,COc1ccccc1C(CNC(=O)c1cccc(NS(=O)(=O)c2ccc(C)c(F)c2)c1)N1CCCC1 (stereo not shown),-40.9
21,CCCCNC(=O)N(O)C1N(/N=C/c2ccccc2F)C(=S)SC1(C)C (stereo not shown),16.5
22,CCn1cc(C(=O)NCCC(C)C)c(=O)c2cc(F)c(N3CCN(C(=O)c4ccco4)CC3)cc21,-11.3
23,C=CCn1c(NCc2ccc(OC)cc2)nc2ccccc21,-17.2
